Assay results: PubChem BioAssay (NCI)
This is part of a sample that, as a whole, favours compounds with a hit. Of some 83,000 tested, about 20% had one in any assay.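 48-hour exposure, single concentration, 96-well plates; percent growth endpoint where 0 means no net growth. Active: below 10.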 Unmarked numbers belong to inactive results. Active and inactive are the calls of the source.

test system: HCC-2998 colon; assay: NCI-60 one-dose screen, 48 h (100 = growth as untreated, 0 = no growth, -100 = all killed); conditions: 10 µM unless noted

Structure (SMILES) | growth
Cc1ccccc1Nc1cc(O)c2c(=O)cc(-c3ccccc3)oc2c1 | 76.7%
CN(C)c1ccc(/C=C(\C#N)c2cc3ccccc3[nH]2)cc1 | 45.5%
CNC1=CC(=O)c2c(C(=O)OC)c(C)[n+]([O-])c(C)c2C1=O | 50.1%
Cc1ccc(-c2nc(/C=C3/C(=O)Nc4ccc(F)cc43)c3ccccn23)cc1 | 95%
O=S(=O)(Oc1ccc(Br)cc1)c1ccc(Cl)cc1 | 83.2%
Cc1ccc(S(=O)(=O)Oc2ccc3sc4cccc(NCCN(C)C)c4c(=O)c3c2)cc1 | -96.7% (active)
CCCCNc1nnc2n(Cc3ccccc3)c(=O)c3c4c(sc3n12)CCCC4 | 65%
N=C(N)c1ccc(-c2ccc(-c3ccccc3)s2)cc1 | -27.7% (active)
CC/C(Cc1ccccc1)=C(\c1ccc(OCCCN(C)C)cc1)c1ccc(OC(=O)NCc2ccccc2)cc1 | 70.4%
CNC(=O)c1cc(Oc2ccc3c(c2)sc2nc(-c4ccc(OC)cc4)cn23)ccn1 | 17.4%
O=C(Nc1ncc(Cc2ccccc2)s1)c1ccc2c(c1)OCCCO2 | 22%
Cc1[nH]c(C2CC(c3ccc(C(F)(F)F)c(F)c3)=NN2c2ccccc2)c(C)c1C(=O)NCC(F)(F)F (stereo not drawn) | 96.5%
COc1cc2c(cc1OCCCCN1CCN(C(=S)SCCC(C#N)(c3ccccc3)c3ccccc3)CC1)N=C[C@@H]1CCCN1C2=O | -72.3% (active)
COc1ccc(-c2nc(-c3cn(C)c4ncccc34)cs2)cc1 | -9.69% [100 µM] (active)
COc1ccc(C(=O)Cn2c(C(=O)c3ccc(Cl)cc3)nc3ccccc32)cc1 | 72.7%
Cc1ccc(Cl)cc1NC(=O)c1sc2nc3c(cc2c1N)C(=O)CCC3 | 74.9%
Nn1c(=O)c(=O)[nH]c2c(cnn2-c2ccccc2)c1=O | 105%
Cc1ccc(CNc2c3ccccc3nc3ccccc23)cc1 | -2.62% (active)
COc1cc(Cl)c(C)cc1NC(=O)c1cc2ccccc2cc1O | 17%

Structure (SMILES) | growth
Cc1nc2ccccc2c(/C=C/c2ccccc2)c1C(=O)/C=C/c1ccccc1 | 31.6%
Cc1ncc(C(=O)Nc2ccc(CN3CCN(C)CC3)c(C(F)(F)F)c2)cc1C#Cc1cnc(N)c2ncccc12 | 52.1%
CN(CCCNC(=O)Cc1ccc2ccc3cccc4ccc1c2c34)CCCNc1cc(-c2ccc3ccccc3c2)nc2ccccc12 | -89.1% (active)
O=[N+]([O-])c1cc(NS(=O)(=O)c2ccccc2)ccc1NS(=O)(=O)c1ccccc1 | 99.3%
CC(=C(c1ccc(OCCN2CCCCC2)cc1)c1ccc(OCCN2CCCCC2)cc1)c1ccc(Cl)cc1 | -93.4% (active)
CCN1CCN(CC(=O)Nc2nc3ccc(NCc4ccc(F)cc4)cc3s2)CC1 | 110%
CCCCNc1cc(-c2cn[nH]c2-c2cc(C)cc(OC)c2)nc(-c2cccnc2)n1 | 106%
C/C(=N\O)c1ccc(NC(=O)CSc2nnc(-c3cc(-c4ccc(S(N)(=O)=O)cc4)nc4ccccc34)n2-c2ccccc2)cc1 | 87.5%
C=C1C(=O)O[C@H]2[C@H]1CC/C(COC(=O)/C=C\C(=O)NCc1ccc(Cn3c(=O)sn(CCCCC)c3=O)cc1)=C\CC[C@@]1(C)O[C@@H]21 | 100%
Cc1c2cccnc2c(C)c2c1c1cc(CO)ccc1n2C | 34.7%
C=C1C(=O)O[C@H]2[C@H]1CC/C(COC(=O)c1ccc(C(=O)O)s1)=C\CC[C@@]1(C)O[C@@H]21 | 61.6%
CCN1C(=O)N(CC)C2C1NN=c1s/c(=C\c3cnc(C)n3C)c(=O)n12 (stereo not drawn) | 45.6%
CC1=C(C(=O)Nc2ccccc2)C(c2ccc3c(c2)OCO3)NC(=S)N1 (stereo not drawn) | 109%
O=C(NC(Cc1nnc2n(Cc3ccccc3)c(=O)c3c4c(sc3n12)CCCC4)c1ccccc1)c1ccccc1 (stereo not drawn) | 108%
Cc1c2ccncc2c(C)c2c1c1cc(CO)ccc1n2C | 15.5%
COc1ccc(-c2nc3c(N)c(CO)cnc3s2)cc1 | 85.8%
O=C(O)COc1ccc(Cl)c(Cl)c1 | 106%
CCN(CC)c1ccc(/C=N/NC(=O)Cc2ccc(Nc3ccnc(C(F)(F)F)c3)cc2)c(O)c1 | 26.9%
NC(=O)c1cnc(Nc2cccc(N)c2)nc1NCCCNC(=O)C1CCC1 | 103%

test system: KM12 colon; assay: as above; conditions: 10 µM unless noted

Structure (SMILES) | growth
Cc1ccccc1Nc1cc(O)c2c(=O)cc(-c3ccccc3)oc2c1 | 36.4%
CN(C)c1ccc(/C=C(\C#N)c2cc3ccccc3[nH]2)cc1 | 24.9%
CNC1=CC(=O)c2c(C(=O)OC)c(C)[n+]([O-])c(C)c2C1=O | 61.3%
Cc1ccc(-c2nc(/C=C3/C(=O)Nc4ccc(F)cc43)c3ccccn23)cc1 | 81.7%
O=S(=O)(Oc1ccc(Br)cc1)c1ccc(Cl)cc1 | 99.3%
Cc1ccc(S(=O)(=O)Oc2ccc3sc4cccc(NCCN(C)C)c4c(=O)c3c2)cc1 | -85% (active)
CCCCNc1nnc2n(Cc3ccccc3)c(=O)c3c4c(sc3n12)CCCC4 | 49.8%
N=C(N)c1ccc(-c2ccc(-c3ccccc3)s2)cc1 | -7.55% (active)
CC/C(Cc1ccccc1)=C(\c1ccc(OCCCN(C)C)cc1)c1ccc(OC(=O)NCc2ccccc2)cc1 | 72.8%
CNC(=O)c1cc(Oc2ccc3c(c2)sc2nc(-c4ccc(OC)cc4)cn23)ccn1 | 58.9%
O=C(Nc1ncc(Cc2ccccc2)s1)c1ccc2c(c1)OCCCO2 | 16.4%
Cc1[nH]c(C2CC(c3ccc(C(F)(F)F)c(F)c3)=NN2c2ccccc2)c(C)c1C(=O)NCC(F)(F)F (stereo not drawn) | 87.5%
COc1cc2c(cc1OCCCCN1CCN(C(=S)SCCC(C#N)(c3ccccc3)c3ccccc3)CC1)N=C[C@@H]1CCCN1C2=O | -60.9% (active)
COc1ccc(-c2nc(-c3cn(C)c4ncccc34)cs2)cc1 | 3.74% [100 µM] (active)
COc1ccc(C(=O)Cn2c(C(=O)c3ccc(Cl)cc3)nc3ccccc32)cc1 | 38.2%
Cc1ccc(Cl)cc1NC(=O)c1sc2nc3c(cc2c1N)C(=O)CCC3 | 37%
Nn1c(=O)c(=O)[nH]c2c(cnn2-c2ccccc2)c1=O | 107%
Cc1ccc(CNc2c3ccccc3nc3ccccc23)cc1 | 23.4%
COc1cc(Cl)c(C)cc1NC(=O)c1cc2ccccc2cc1O | 9.32% (active)
Cc1nc2ccccc2c(/C=C/c2ccccc2)c1C(=O)/C=C/c1ccccc1 | 11.6%

Structure (SMILES) | growth
Cc1ncc(C(=O)Nc2ccc(CN3CCN(C)CC3)c(C(F)(F)F)c2)cc1C#Cc1cnc(N)c2ncccc12 | 7.51% (active)
CN(CCCNC(=O)Cc1ccc2ccc3cccc4ccc1c2c34)CCCNc1cc(-c2ccc3ccccc3c2)nc2ccccc12 | -80% (active)
O=[N+]([O-])c1cc(NS(=O)(=O)c2ccccc2)ccc1NS(=O)(=O)c1ccccc1 | 103%
O=C1/C(=C\c2cccc3nccnc23)SC(=S)N1CCc1ccc(O)cc1 | 97.1%
CC(=C(c1ccc(OCCN2CCCCC2)cc1)c1ccc(OCCN2CCCCC2)cc1)c1ccc(Cl)cc1 | -84.9% (active)
CCN1CCN(CC(=O)Nc2nc3ccc(NCc4ccc(F)cc4)cc3s2)CC1 | 94.5%
CCCCNc1cc(-c2cn[nH]c2-c2cc(C)cc(OC)c2)nc(-c2cccnc2)n1 | 93.9%
C/C(=N\O)c1ccc(NC(=O)CSc2nnc(-c3cc(-c4ccc(S(N)(=O)=O)cc4)nc4ccccc34)n2-c2ccccc2)cc1 | 65%
CCCn1cnc2c(c1=N)C(c1ccc(F)cc1)c1sc3c(F)cccc3c1O2 (stereo not drawn) | 36.1%
C=C1C(=O)O[C@H]2[C@H]1CC/C(COC(=O)/C=C\C(=O)NCc1ccc(Cn3c(=O)sn(CCCCC)c3=O)cc1)=C\CC[C@@]1(C)O[C@@H]21 | 98.8%
Cc1c2cccnc2c(C)c2c1c1cc(CO)ccc1n2C | 31.1%
C=C1C(=O)O[C@H]2[C@H]1CC/C(COC(=O)c1ccc(C(=O)O)s1)=C\CC[C@@]1(C)O[C@@H]21 | 55.6%
CCN1C(=O)N(CC)C2C1NN=c1s/c(=C\c3cnc(C)n3C)c(=O)n12 (stereo not drawn) | 16.1%
CC1=C(C(=O)Nc2ccccc2)C(c2ccc3c(c2)OCO3)NC(=S)N1 (stereo not drawn) | 103%
O=C(NC(Cc1nnc2n(Cc3ccccc3)c(=O)c3c4c(sc3n12)CCCC4)c1ccccc1)c1ccccc1 (stereo not drawn) | 108%
Cc1c2ccncc2c(C)c2c1c1cc(CO)ccc1n2C | 9.22% (active)
COc1ccc(-c2nc3c(N)c(CO)cnc3s2)cc1 | 88.4%
O=C(O)COc1ccc(Cl)c(Cl)c1 | 110%
CCN(CC)c1ccc(/C=N/NC(=O)Cc2ccc(Nc3ccnc(C(F)(F)F)c3)cc2)c(O)c1 | 41%
NC(=O)c1cnc(Nc2cccc(N)c2)nc1NCCCNC(=O)C1CCC1 | 74.8%
